Common to all, as to test: NCI-60 one-dose screen, 48 h (100 = growth as untreated, 0 = no growth, -100 = all killed)
The subject of one assay is T-47D breast. The conditions noted are these: 10 µM unless noted.
The test system of a further assay is BT-549 breast. The conditions noted are these: 10 µM unless noted.
The next assay deals with MDA-MB-435 melanoma. The settings on record: 10 µM unless noted.
A further assay concerns SW-620 colon. The conditions noted are these: 10 µM unless noted.
For a further assay, the system named is MCF7 breast. The settings on record: 10 µM unless noted.
In the next assay the test system is HCT-116 colon. The settings on record: 10 µM unless noted.
Another assay relates to HCC-2998 colon. The settings on record: 10 µM.
A further assay has as its system KM12 colon. The settings on record: 10 µM unless noted.

Molecules are shown by their SMILES. This is part of a sample that, as a whole, favours compounds with a hit. Of some 83,000 tested, about 20% had one in any assay.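 The endpoint reported here, percent growth, reads 100 for growth as untreated, 0 for no net growth and -100 for all cells dead.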 A number with no mark means an inactive call. Activity calls are given as the source filed them. How the source made its calls: active means growth percent below 10; inactive means the rest.

`COc1cc2c(c(OC)c1)C1c3ccccc3NC(=O)N1CC2` (configuration not stated): the growth with T-47D breast is 44%; in the assay on BT-549 breast it was 50.3%; in the assay on MDA-MB-435 melanoma, -48.8% (active); in the assay with SW-620 colon, 20.5%; in the assay on MCF7 breast it was 18.1%; in the assay with HCT-116 colon it was 30.6%. For the same compound, the growth was 53.4% in the assay on HCC-2998 colon and 26.2% in the assay with KM12 colon.
As to `CN1CCC(CNc2ccc3ncc(-c4cccc(OC(F)(F)F)c4)n3n2)CC1`, the growth is -79.5% (active) in the assay on T-47D breast; -0.185% (active) with BT-549 breast; -95.8% (active) in the assay with MDA-MB-435 melanoma; -61.9% (active) in the assay on SW-620 colon; -49.5% (active) in the assay with MCF7 breast; -75.1% (active) in the assay on HCT-116 colon. Also, the growth in the assay with HCC-2998 colon is -84.4% (active); in the assay with KM12 colon, -1.37% (active).
`Cc1cc(N2CCCC2)nc(N(CCCNc2ccnc3cc(Cl)ccc23)Cc2ccc3c(c2)OCO3)n1`: the growth in the assay with T-47D breast is -18.4% (active); with BT-549 breast, -14.1% (active); with MDA-MB-435 melanoma, -71.9% (active); with SW-620 colon, -27% (active); in the assay with MCF7 breast, -12.8% (active); in the assay with HCT-116 colon, -22.9% (active). Moreover, the results for the growth in the assay with HCC-2998 colon and in the assay with KM12 colon were -52.4% (active) and 19.1%, respectively.
For `CN1CCN(Cc2ccc(NC(=O)c3[nH]ncc3Nc3ncnc4sc5c(c34)CCCC5)cc2)CC1`, the growth with T-47D breast was 9.76% (active); with BT-549 breast it was -20.7% (active); with MDA-MB-435 melanoma, -89% (active); with SW-620 colon it was -52% (active); in the assay with MCF7 breast it was -67.2% (active); in the assay with HCT-116 colon, -96% (active). Besides, the growth in the assay on HCC-2998 colon is -74.9% (active); in the assay on KM12 colon, -64.3% (active).
Turning to `CCN(CC)CCN1C(=O)c2cccc3c(-c4ccc5c(c4)ncn5C4CCCCC4)ccc(c23)C1=O`, the growth in the assay with T-47D breast was -9.17% (active); in the assay with BT-549 breast, 4.57% (active); in the assay with MDA-MB-435 melanoma, 17%; in the assay with SW-620 colon, 11.2%; in the assay with MCF7 breast, -7% (active); in the assay on HCT-116 colon it was -66.1% (active). Moreover, the growth with HCC-2998 colon was 36.7%; with KM12 colon, 24.3%.
Turning to `CN1CCN(c2nc(NCCNc3ccnc4cc(Cl)ccc34)c3ccccc3n2)CC1`, the growth is 0.35% (active) with T-47D breast; 28.3% in the assay with BT-549 breast; -11.4% (active) in the assay on MDA-MB-435 melanoma; 26.5% in the assay on SW-620 colon; 36% in the assay on MCF7 breast; 6.36% (active) with HCT-116 colon. Further, the growth was 9.65% (active) in the assay on HCC-2998 colon and 29.2% in the assay with KM12 colon.
Consider `COc1ccc(CCCc2c3[n+](cc4c(OC)c(OC)ccc24)CCc2cc4c(cc2-3)OCO4)cc1`, for which the growth in the assay with T-47D breast was 15.6%; in the assay on BT-549 breast, 41.8%; in the assay with MDA-MB-435 melanoma, 39.7%; with SW-620 colon it was 68.9%; with MCF7 breast, 93.7%; with HCT-116 colon it was 59.2%. In addition, the growth in the assay on HCC-2998 colon was 74%; with KM12 colon, 30.8%.
As for `C=CCN(/C=C1/C(=O)O[C@H](COC)[C@@]2(C)C1=C(O)C(=O)C1=C2[C@H](OC(C)=O)C[C@]2(C)C(=O)CC[C@@H]12)CC=C`, the growth with T-47D breast was -10.6% (active); in the assay with BT-549 breast, -7.68% (active); in the assay with MDA-MB-435 melanoma, 21.4%; in the assay with SW-620 colon it was 39.8%; in the assay on MCF7 breast, 11.8%; with HCT-116 colon, 14.6%. In addition, the growth in the assay with HCC-2998 colon was -20.4% (active); with KM12 colon, 22.4%.
Take `Fc1ccc(NCc2cn(-c3ccccc3)nc2-c2ccc(OCc3ccccc3)cc2)cc1Cl`: the growth in the assay with T-47D breast is 79.8%; in the assay on BT-549 breast, 89.6%; with MDA-MB-435 melanoma, 102%; in the assay with SW-620 colon, 108%; in the assay with MCF7 breast, 94.1%; in the assay on HCT-116 colon, 76.8%. Moreover, the results for the growth with HCC-2998 colon and with KM12 colon were 102% and 98%, respectively.
With `CO[C@H](C(=O)N[C@@H](CCCCNC(=O)OCc1ccccc1)C(=O)OC(C)(C)C)[C@@H]1Cc2cc3cc(OC4CC(OC5CC(O)C(O)C(C)O5)C(O)C(C)O4)c(C)c(O)c3c(O)c2C(=O)[C@H]1OC1CC(OC2CC(OC3CC(C)(O)C(O)C(C)O3)C(O)C(C)O2)C(O)C(C)O1` (some centres not stated), the growth was 7.2% (active) in the assay on T-47D breast; -79.7% (active) in the assay with BT-549 breast; -69.8% (active) in the assay with MDA-MB-435 melanoma; 3.71% (active) with SW-620 colon; 3.56% (active) with MCF7 breast; -63.9% (active) with HCT-116 colon. In addition, the growth with HCC-2998 colon is -5.55% (active); in the assay on KM12 colon it was -62.7% (active).
Turning to `O=C(NC1CCNCC1)c1[nH]ncc1NC(=O)c1c(Cl)cccc1Cl`, the growth in the assay on T-47D breast is -3.82% (active); in the assay on BT-549 breast, 7.37% (active); in the assay with MDA-MB-435 melanoma it was -43.3% (active); in the assay on SW-620 colon it was 6.16% (active); in the assay with MCF7 breast it was 3.78% (active); with HCT-116 colon, 4.77% (active). For the same compound, the growth in the assay on HCC-2998 colon is -2.4% (active); in the assay on KM12 colon it was 8.2% (active).
As to `COC[C@@H](C)n1c(C2CCOCC2)nc2c1C1C=C(OC)C(c3c(C)noc3C)=CC1N=C2` (some centres not stated), the growth with T-47D breast was 44.6%; in the assay on BT-549 breast, 62.6%; with MDA-MB-435 melanoma it was 41.6%; in the assay with SW-620 colon it was 72.1%; in the assay on MCF7 breast, 15.5%; in the assay on HCT-116 colon, 53.4%. Moreover, the growth in the assay on HCC-2998 colon is 52.7%; with KM12 colon it was 43%.
Consider `CCN1CCN(Cc2ccc(NC(=O)Nc3nc(-c4cc(OC)c(OC)c(OC)c4)cs3)cc2C(F)(F)F)CC1`, for which the growth is -23.9% (active) in the assay on T-47D breast; 45.3% with BT-549 breast; -51.4% (active) in the assay on MDA-MB-435 melanoma; 3.34% (active) in the assay on SW-620 colon; -15.2% (active) with MCF7 breast; -58% (active) in the assay on HCT-116 colon. The figures for the growth in the assay on HCC-2998 colon and in the assay on KM12 colon were -36.6% (active) and -56.8% (active), respectively.
In the case of `O=C1CC(c2ccc3c(c2)OCO3)c2ncn(-c3ccc(Cl)cc3)c2N1` (configuration not stated), the growth with T-47D breast is 41.3%; with BT-549 breast, 57.5%; with MDA-MB-435 melanoma, -42.8% (active); in the assay with SW-620 colon, 24.3%; in the assay on MCF7 breast, 45.5%; in the assay with HCT-116 colon, 11.4%. For the same compound, the growth in the assay on HCC-2998 colon is 68.1%; with KM12 colon, 32.7%.
